Assay results reported in PubChem BioAssay AID2642 (Johns Hopkins Ion Channel Center, 2010).
About 3,900 (1.3%) of roughly 310,000 compounds were called active.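 The calls were made as follows: active = compounds whose thallium flux B-score, printed positive for inhibition, exceeds three library SD while starting fluorescence stays within three; inactive = the rest.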 This excerpt belongs to a sample that is enriched for actives.

Biological target: Potassium voltage-gated channel subfamily KQT member 1 (Homo sapiens) (UniProt P51787)
Sequence (P51787 whole entry, looked up): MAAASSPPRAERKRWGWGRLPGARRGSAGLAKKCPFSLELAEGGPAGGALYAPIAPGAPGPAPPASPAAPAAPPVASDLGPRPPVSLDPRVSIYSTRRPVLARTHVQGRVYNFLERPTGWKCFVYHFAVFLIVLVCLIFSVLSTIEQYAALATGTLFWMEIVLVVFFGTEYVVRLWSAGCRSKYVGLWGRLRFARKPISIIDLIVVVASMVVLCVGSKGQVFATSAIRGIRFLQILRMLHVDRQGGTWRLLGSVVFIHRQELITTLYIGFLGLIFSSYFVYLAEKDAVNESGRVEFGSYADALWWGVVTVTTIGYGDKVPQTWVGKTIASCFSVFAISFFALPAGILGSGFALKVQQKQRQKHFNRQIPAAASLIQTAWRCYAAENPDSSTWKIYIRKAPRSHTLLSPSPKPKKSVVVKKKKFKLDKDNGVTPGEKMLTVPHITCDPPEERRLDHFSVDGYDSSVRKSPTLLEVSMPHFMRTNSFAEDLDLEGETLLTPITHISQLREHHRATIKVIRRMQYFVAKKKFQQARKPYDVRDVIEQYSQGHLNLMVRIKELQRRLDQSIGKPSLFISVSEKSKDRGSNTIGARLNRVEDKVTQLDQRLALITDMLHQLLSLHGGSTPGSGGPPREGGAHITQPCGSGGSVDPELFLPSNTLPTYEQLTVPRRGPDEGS
Experiment: inhibitors of human KCNQ1 channel, primary screen, cell-based, thallium flux, high-throughput (AID 2642);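 also: channel opened by potassium depolarization with thallium stimulus after 20 min compound exposure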
Settings: CHO-K1 KCNQ1, FluxOR thallium flux fluorescence, at 10 µM; stronger effect = higher value

B-score, inactive:
C/C(N)=C(/C#N)C(=O)COC(=O)C1CCN(C(=O)c2ccc(Cl)cc2)CC1, c1ccc2sc(NN=C3CCCC3)nc2c1, COc1ccc(C)cc1NC(=S)Nc1ccccc1SC, O=C1c2ccccc2C(=O)c2c1cccc2N1CCN(CCO)CC1, O=C(N/N=C/c1cc2c(cc1Br)OCO2)C1COc2ccccc2O1 (stereo not given), CN1CCN(CCCNC(=O)c2ccc(/C=C3\Oc4ccccc4N(Cc4ccc(Cl)cc4)C3=O)cc2)CC1, Fc1cccc(Cl)c1CSc1ccc(-c2ccco2)nn1, Cc1ccc(NC2=C(Cl)C(=O)OC2OC(=O)c2ccccc2C)cc1 (stereo not given), CC1(c2nnc(Cc3ccccc3)o2)CC(c2ccccc2F)=NO1 (stereo not given), O=c1onc(-c2c(F)cccc2F)n1-c1ccccc1Cl, N#Cc1cccc(CN2CCC(=O)N(CCO)CC2)c1, COc1ccc(S(=O)(=O)NCC(=O)NCc2cc(=O)n(C)c(=O)n2C)cc1F, CCOC(=O)c1[nH]ncc1CN1CCCC(C(=O)c2ccc(OC)cc2C)C1 (stereo not given), Cc1ccc(S(=O)(=O)c2c(COC(=O)c3cccc(Cl)c3)c(-c3ccccc3)nn2C)cc1, COc1ccccc1N(C)S(=O)(=O)c1ccc(Cl)c(C(=O)N2CCC(C(N)=O)CC2)c1, O=C(N/N=C/C=C/c1ccccc1)C1CC1(c1ccccc1)c1ccccc1 (stereo not given), CCc1ccccc1NC(=O)/C(=C/c1ccccc1)c1ccccc1, O=C(CC(NCCN1CCOCC1)C(=O)O)Nc1cccc(Cl)c1 (stereo not given), COc1ccc(C(=O)OCC(=O)Nc2cccc(C(C)=O)c2)cc1OC, CCc1nnc(NC(=O)CSc2nnc(-c3ccncc3)n2Cc2ccccc2)s1, COc1cc(/C=C(\C#N)c2nc3c(s2)CC(C)CC3)ccc1O (stereo not given), O=C(COC(=O)c1cccs1)NCc1cccs1, COc1ccc(CCNc2cc(N3CCN(C(=O)c4ccccc4OC)CC3)ccc2[N+](=O)[O-])cc1OC, O=c1ccc2cc(S(=O)(=O)Nc3ccccc3F)ccc2o1

B-score, active:
Oc1ccccc1C1=NN(c2ccccc2)C(c2ccccc2)C1 (stereo not given) 7, Cc1ccccc1OCC(=O)Nc1ccc(N2CCN(C(=O)C(C)C)CC2)c(Cl)c1 6, CCS(=O)(=O)C1=NSC2=NC(=O)/C(=C\c3cc(C)n(-c4cccc(OC)c4)c3C)C(=N)N21 8, Cn1nc(C(F)(F)F)cc1-c1ccc(/C=C(\C#N)C(=O)c2cccc(C(F)(F)F)c2)s1 8, NS(=O)(=O)c1ccc(NC(=S)Nc2ccc(Br)c(Cl)c2)cc1 8, CN1C2CCC1/C(=C\c1ccccc1Cl)C(=O)/C2=C\c1ccccc1Cl 10
